# TEAD-YAP block = TEAD-YAP interaction inhibition. HEK-TIYL cells, TEAD-Gal4/YAP UAS-luciferase luminescence. inhibition, % at 9.12 µM. hit rate 1.4% among 640,000. AID 1259422; in the data active means inhibition above about 32%;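 further: 0% = median of test compound wells and 100% = reference inhibitor wells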
# MITF inh = blocks human microphthalmia-associated transcription factor | hit rate 0.91% among 650,000 | inhibition, % at 2.6 µM | AID 1259374 | AlphaScreen MITF homodimerization, bead proximity signal | O75030; in the data active means inhibition above about 50%;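 further: 0% = vehicle wells with protein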
# GPR151 activ = human GPR151 activation; Q8TDV0; PathHunter beta-arrestin GPR151 cells, luminescence; activation, % at 11.2 µM; hit rate 1% among 650,000; AID 1508602; in the data active means activation above about 4.9%;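 further: 0% = median of compound wells and 100% = cells with positive control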
# FBW7 act = human FBW7 E3 ligase activation, primary screen. Q969H0. AlphaScreen FBW7–phospho-cyclin E peptide binding, activator screen. normalized activity (activation), % at 26.1 µM. hit rate 0.13% among 650,000; in the data active means normalized activity above about 1.9%;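 further: purified mutant Fbw7 with reduced substrate affinity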
# GPR151 conf act = confirmation of human GPR151 activators. shares compounds with GPR151 activ. GPR151 PathHunter beta-arrestin cells, luminescence, 90 min; % of EA-reagent control over plate median. activation, % at 11.2 µM. 6,700 tested, under 10 active. AID 1508609;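 active means mean percent activation across replicates above the confirmation screen cutoff of 4.91%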
# GPR119 counter = counter-screen for GPR151 activators: effect on human GPR119 | shares compounds with GPR151 activ | GPR119 PathHunter beta-arrestin cells, luminescence, 90 min; 0 = compound-well median, 100 = enzyme-acceptor control | activation, % at 11.2 µM | hit rate 0.3% among 6,700 | AID 1508611;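 active means mean percent activation in the counterscreen above 29.09%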;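 further: counterscreen on off-target GPR119 to flag nonselective hits from the GPR151 activator screen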
# * = called active by the depositor; . = no result shown. Compounds with a hit are over-represented: about 3.4% of the library has one in this group of screens.
SMILES,TEAD-YAP block,MITF inh,GPR151 activ,FBW7 act,GPR151 conf act,GPR119 counter
Cc1cc(C(=O)COC(=O)c2cccc(NS(C)(=O)=O)c2)c(C)n1-c1ccccc1,25,8,-1,0,.,.
Nc1cccc(-c2ncc(C(=O)NCCc3ccc(O)cc3)s2)c1,14,0,5.5*,0,0,-1
COc1ccc(-c2noc(CCC(=O)Nc3cccc(Cl)c3)n2)cc1,0,-5,9.5*,0,0,5
O=C(CCc1ccc2c(c1)CCO2)N1CCN(c2ccc(F)cc2)CC1,-11,-15,2,0,.,.
COc1cc2nc(C)[nH]c2cc1OC,-1,2,-1,0,.,.
O=C(CCCOc1ccccc1)NNC(=O)c1ccccc1,0,1,26*,0,1,11
COc1ccc(OC)c(C2/C(=C(/O)c3ccccc3)C(=O)C(=O)N2c2cccnc2)c1 (stereo not drawn),-4,0,0,0,.,.
O=C1OC(/C=C/c2cccc(Cl)c2Cl)=NC/1=C\c1ccccc1C(F)(F)F,2,-1,5.8*,0,-1,-3
CN1CCCN(Cc2ccc(F)cc2)CC1,-3,49,6.0*,0,0,17
CCCCN1C(=O)S/C(=C\c2cc(Cl)ccc2O)C1=O,3,-27,1,0,.,.
CCOc1ccccc1CN1CCN(S(=O)(=O)CC)CC1,7,29,1,0,.,.
CC(C)(C)c1ccc(OCCN2C(=O)C(=O)c3ccccc32)cc1,11,20,5.4*,0,0,10
COc1cc(NC(=S)N2CCN(C)CC2)c(OC)cc1Cl,7,-9,-1,0,.,.
O=C1CCC(CCC(=O)N2Cc3ccccc3OC(c3ccccc3)C2)=NN1 (stereo not drawn),-10,-3,9.9*,0,0,5
O=C(Cc1cn(-c2ccc(Nc3cnccn3)nn2)c2ccccc12)NCCOc1ccccc1,10,7,6.2*,0,-1,-6
COCCN(C(=O)Cc1cccc(OC)c1)c1nnc(-c2cccnc2)s1,-14,5,-1,1,.,.
Cc1ccc(N(CC(O)Cn2c3ccccc3c3ccccc32)S(=O)(=O)c2ccccc2)cc1 (stereo not drawn),10,-1,6.2*,0,1,15
COc1cc(OC)c(/C=C2/NC(=O)N(Cc3ccc(F)cc3)C2=O)c(OC)c1,-6,0,6.2*,0,1,-2
CCC(C)(C)n1nnnc1CN1CCC(c2nc3ccc(C)cc3[nH]2)CC1,-6,37,-1,0,.,.
Cn1c(=O)[nH]c(=O)c2c1nc(N1CCN(c3cccc(Cl)c3)CC1)n2Cc1ccccc1,1,-15,5.3*,0,2,6
Cc1nn(C)c(C)c1/C=C(/C(=O)C(C)C)n1cncn1,4,33,1,0,.,.
Cc1cnc(Nc2ccc(C(F)(F)F)cc2)nc1Nc1ccc2c(c1)OCO2,-9,18,1,0,.,.
COc1ccc(CCNc2nc(NC3CCC(O)CC3)nc3c2ncn3Cc2ccc(C(F)(F)F)cc2)cc1 (stereo not drawn),36*,-13,5.9*,0,0,37*
Cc1ccc(-n2ncc3c(=O)n(Cc4cccnc4)cnc32)cc1,-14,15,6.6*,0,0,0
C/C(=N\Nc1cc(-n2cc(C)cn2)ncn1)c1cccc([N+](=O)[O-])c1,10,14,19*,0,0,4
SMILES,TEAD-YAP block,MITF inh,GPR151 activ,FBW7 act,GPR151 conf act,GPR119 counter
Cc1cccc(C)c1NC(=O)CSc1nc2ccccc2o1,13,3,7.6*,0,-1,-6
Oc1oc(-c2ccc(Br)cc2)nc1C=Nc1ccc(Cl)cn1,0,11,-1,0,.,.
O=C1OC(c2ccc(Cl)cc2)=N/C1=C\c1ccc(OCc2ccccc2)cc1,-11,8,1,0,.,.
CN(C)S(=O)(=O)c1ccc(C(=O)OCc2c(F)cccc2Cl)cc1,-12,0,-1,0,.,.
COc1ccc(/C=C/C(=O)c2ccc[nH]2)cc1OC,-45,17,5.8*,0,-1,-2
CCOc1ccc(Nc2nc(-c3ccccc3)c(C(=O)Nc3cccc(OC)c3)s2)cc1,-12,-6,0,0,.,.

# Compound activity from PubChem BioAssay.
